# From PubChem BioAssay (Tox21)
# Records with an inconclusive call do not appear. A call without a number means that no potency is given here. Values without a mark were called inactive. Calls of active or inactive are those of the source. The call rests on the fitted dose curve; in most records, active means well fitted activation curve with a large enough effect in the signal ratio in the repeat runs (not every such curve was filed as active); inconclusive means weak or mixed curves, or effect the other way; inactive means flat fitted curve, though single readings scatter; the % refers to the signal ratio.
# Test: qHTS assay to identify small molecule agonists of the endoplasmic reticulum stress response signaling pathway (AID 1159516)
# Conditions: ESRE-bla HeLa, ER stress beta-lactamase reporter, 5 h; series mostly up to 61 µM; activation: at the top concentration
# Excerpt: National Center for Advancing Translational Sciences [NCATS]
# NIH Chemical Genomics Center [NCGC]
# U.S. Environmental Protection Agency [EPA]
# National Institutes of Environmental Health Sciences [NIEHS]
# National Toxicology Program [NTP]
# U.S. Food and Drug Administration [FDA]
# Endoplasmic Reticulum (ER) plays an important role in cellular signaling, protein folding/maturation, stress response, lipid biosynthesis, calcium storage and release etc. Under stress conditions, proteins in ER misfold or unfold, and leading to the expression of ER stress responsive genes. ER stress has been associated with a variety of pathophysiological conditions such as cancer, inflammation, neurodegenerative diseases, diabetes, ischemic heart disease etc. To identify the compounds that induce ER stress response, an ER stress reporter cell line, CellSensor ESRE-bla HeLa (Life Technologies, Carlsbad, CA) containing a beta-lactamase reporter gene under control of the Endoplasmic reticulum Stress Response Element (ESRE) was used to screen Tox21 10K compound library.
# Tox21 Assay Protocol Summary:
# ESRE-bla HeLa cells were dispensed at 1,500 cells/6 uL of assay medium per well into black wall/clear-bottom 1536-well plates using a Multidrop Combi (ThermoFisher Scientific, Waltham, MA) dispenser. After the assay plates were incubated at 37 C and 5% CO2 for an overnight, 23 nL of compounds dissolved in DMSO, positive controls or DMSO only was transferred to the assay plate by a Pintool station (Kalypsys, San Diego, CA). The assay plates were incubated at 37 C and 5% CO2 for 5 hr. One uL of LiveBLAzer B/G FRET substrate (Life Technologies) was added using a Flying Reagent Dispenser (Aurora Discovery, San Diego, CA) and the plates were incubated at room temperature for 2 hr. Fluorescence intensity (405 nm excitation, 460 nm and 530 nm emissions) was measured using an Envision plate reader (PerkinElmer, Shelton, CT).
Structure (SMILES),Potency,activation
O=C(c1ccccc1)c1ccccc1O,inactive,–
C/C=C/C(=O)O,inactive,–
CCCCC(CC)COCC1CO1 (stereo not given),inactive,–
O=C(c1ccccc1)c1ccc(O)cc1O,inactive,–
O=CCc1ccccc1,inactive,–
CN(C)CCC=C1c2ccccc2CCc2ccccc21,inactive,–
C=C(C)C1CC=C(C)CC1 (stereo not given),inactive,–
CC(C)(C)NC(=O)[C@H]1CC[C@H]2[C@@H]3CC[C@H]4NC(=O)C=C[C@]4(C)[C@H]3CC[C@]12C,inactive,–
NC=O,inactive,–
CCC(C)CO (stereo not given),inactive,–
CC(C)CC(C)(O)C#CC(C)(O)CC(C)C (stereo not given),–,-2.3%
O=Cc1ccccc1O,inactive,–
O=P(O)(O)O,inactive,–
O=[N+]([O-])c1ccc2c(c1)Cc1ccccc1-2,inactive,–
CN(C)CCN(Cc1cccs1)c1ccccn1,inactive,–
COC(=O)C1=C(C)NC(C)=C(C(=O)OCCN(C)Cc2ccccc2)C1c1cccc([N+](=O)[O-])c1 (stereo not given),–,-5.78%
CCC(C)c1ccccc1O (stereo not given),inactive,–
C#C[C@]1(O)CC[C@H]2[C@@H]3CCC4=Cc5oncc5C[C@]4(C)[C@H]3CC[C@@]21C,inactive,–
CC(=O)CC/C=C(\C)CCC=C(C)C,–,0.369%
O=C(Nc1ccc(Cl)cc1)Nc1ccc(Cl)c(Cl)c1,inactive,–

Structure (SMILES),Potency,activation
CC1=CCC(C(C)(C)O)CC1 (stereo not given),inactive,–
CN(C)C(=N)N=C(N)N,inactive,–
O=C(OCc1ccccc1)c1ccccc1O,inactive,–
CCCCCCCCCCCO,inactive,–
Cc1cc2nc3c(=O)[nH]c(=O)nc-3n(C[C@H](O)[C@H](O)[C@H](O)CO)c2cc1C,–,-4.07% [at 28.5 µM]
c1cc(-c2ccncc2)ccn1,inactive,–
Cc1ncc[nH]1,inactive,–
Cc1cccc(N(C)C(=S)Oc2ccc3ccccc3c2)c1,–,6.37%
NNc1ccc(C(=O)O)cc1,inactive,–
C[Si](C)(C)O[Si](C)(C)C,inactive,–
CCCCc1oc2ccccc2c1C(=O)c1cc(I)c(OCCN(CC)CC)c(I)c1,–,0.109%
CC(=O)O[C@]1(C(C)=O)CC[C@H]2[C@@H]3C=C(Cl)C4=CC(=O)[C@@H]5C[C@@H]5[C@]4(C)[C@H]3CC[C@@]21C,inactive,–
CC(C)Oc1ccc2c(=O)c(-c3ccccc3)coc2c1,inactive,–
CN(C)c1nc(N(C)C)nc(N(C)C)n1,inactive,–
c1ccncc1,inactive,–
c1cc(N(CC2CO2)CC2CO2)ccc1OCC1CO1 (stereo not given),inactive,–
CNCCCC12CCC(c3ccccc31)c1ccccc12,inactive,–
Cc1c(OCC(F)(F)F)ccnc1CS(=O)c1nc2ccccc2[nH]1 (stereo not given),inactive,–
Nc1ccc(Nc2ccccc2)cc1,–,1.2%
Cc1[nH]c(=O)c(C#N)cc1-c1ccncc1,–,3.5%
